Test [1] addresses Lysosomal acid glucosylceramidase (Homo sapiens) (UniProt P04062). As to the kind of experiment: Glucocerebrosidase-p2 (AID 348; in the data active = potency below about 10 µM; note: potency is the fitted concentration of half-maximal effect). As to conditions: purified GBA, blue fluorogenic substrate, 40 min. A digest of the protocol:
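Normal human glucocerebrosidase (0.2 nM) with blue fluorogenic substrate (80 uM final) in citrate/phosphate pH 5.9 with 10mM sodium taurocholate, 0.01% tween-20; 40 min RT, NaOH/glycine stop; fluorescence Ex 365/Em 440; AC50 from a titration from 0.6 nM upwards.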

Test [2] in a line: AP1 Signaling Pathway (AID 357).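 Note: ME-180 reporter cells stimulated with EGF at its EC50 level; % is set by controls: 0 for no effect and ±100 for the full control effect.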 As to conditions: ME-180 AP-1-bla reporter, EGF-induced, beta-lactamase ratio, 5 h; at 7.69 µM (top of the series) unless noted. A digest of the protocol: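 Beta-lactamase reporter under AP-1 response element, ME-180 background. Stimulus: EC50 EGF. Compound exposure 5 h, 37 °C. Detection: CCF4, 2.5 h RT, 460/530 nm. Values: AC50 from titration.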

In test [3] the target is Cytochrome P450 1A2 (Homo sapiens) (UniProt P05177). As to the kind of experiment: p450-cyp1a2 (AID 410; calls by dose curve; note: potency is the fitted concentration of half-maximal effect). The essentials:
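Read-out is luminescence from luciferin produced by CYP1A2 demethylation of Luciferin-ME (100uM, at Km). Detection reagent stopped the 60 min NADPH-dependent reaction; signals were normalized to 57 uM furafylline.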

A short description of test [4]: NFAT Signaling Pathway (AID 444).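 Note: carbachol stimulus at about its EC50 of 1 µM final; % is set by controls: 0 for no effect and ±100 for the full control effect.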 The note with it: Jurkat NFAT-bla M1, carbachol, beta-lactamase ratio, 5 h; at 7.69 µM (top of the series) unless noted. The essentials: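 Read-out: CCF4 FRET ratio (460 nm/530 nm) after 1 h RT dye loading, used for %activity and AC50 from titration series. Cells: Jurkat NFAT-β-lactamase/M1 line, treated with compound plus 1 uM carbachol for 5 h, 37 °C.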

A short description of test [5]: Stat Signaling Pathway (AID 446).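 Note: ME-180 cervical cancer cells given 40 pM IL-6 alongside compound; SIE-controlled beta-lactamase reporter measured as 460/530 nm FRET emission ratio; % is set by controls: 0 for no effect and ±100 for the full control effect.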 As to conditions: ME-180 SIE beta-lactamase reporter, IL-6 stimulated, 5 h; at 7.69 µM (top of the series) unless noted. A digest of the protocol: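 Overnight-plated ME-180 cells bearing a STAT Inducible Element beta-lactamase reporter; 5 h co-exposure to compound and 40 pM IL-6; values normalized to 300 pM IL-6 and 125 nM JAK inhibitor controls.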

The target of test [6] is Glucocorticoid receptor (Homo sapiens) (UniProt P04150). As to the kind of experiment: GR-GFP Redistribution (AID 450;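 active = compounds whose dose series gives a full or clear partial fitted curve of increased nuclear translocation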; note: potency is the fitted concentration of half-maximal effect). The note with it: U2OS GR-GFP nuclear translocation, laser cytometry, 2 h.
For test [7] the target is unchanged. As to the kind of experiment: GR-EFC Redistribution (AID 451; calls by dose curve; note: potency is the fitted concentration of half-maximal effect). As to conditions: CHO-K1 GR-EFC translocation, beta-gal luminescence, 2 h. A digest of the protocol: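 Translocation of GR-ED fusion to nuclear EA restores b-gal, read by luminescence after 1 h room-temperature detection. Engineered CHO-K1 biosensor cells, 1,000/well, exposed 2 h at 37 C to titrations up to 46 uM final.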

In test [8] the target is Mitogen-activated protein kinase 10 (Mus musculus) (UniProt Q61831). As to the kind of experiment: JNK3 AlphaScreen Assay (AID 530).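 Note: kinase came from lysate of stimulated human HepG2 cells; signal reports phosphorylation of biotinylated GST-cJun 1-79 at Ser73 with 10 µM ATP; % is set by controls: 0 for no effect and ±100 for the full control effect.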 The essentials:
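Kinase buffer: 20 mM Tris-HCl pH 7.6, 10 mM MgCl2, 1 mM DTT, 0.1 mM Na3VO4, 0.01% Tween-20; ATP 10 uM. Substrate biotin-GST-cJun(1-79), enzyme from activated HepG2 lysates. Detection by Ser73 phospho-antibody AlphaScreen.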

The target in test [9] is 3',5'-cyclic-AMP phosphodiesterase 4B (Homo sapiens) (UniProt Q07343). As to the kind of experiment: qHTS Assay for Inhibitors of PDE-IV (AID 607; active = well fitted activation curve with a large enough effect in the main read-out, with a control signal flat, not every such curve was filed as active; note: % of control where 0% means no effect). A digest of the protocol:
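Live HEK293 cells with a modified cyclic nucleotide-gated (CNG) channel report intracellular cAMP via membrane-potential dye fluorescence (ex 535/em 590 nm). Endogenous PDE-IV was targeted. Compounds were tested at up to 22.9 uM final; RO 20-1724 100 uM served as control.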

For test [10], the target named is Cytochrome P450 2C9 (Homo sapiens) (UniProt P11712). As to the kind of experiment: qHTS Assay for Inhibitors and Substrates of Cytochrome P450 2C9 (AID 883; active = well fitted curve in the direction sought with a large enough effect; an effect the other way counts as inactive or inconclusive; note: potency is the fitted concentration of half-maximal effect; nearly all actives have a fitted effect of over 60% in size). A digest of the protocol:
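Turnover of Luciferin-H (100uM, KM) by 10nM human CYP2C9 was measured over 60 min at 37C with NADPH regeneration; inhibitors and some substrates reduce luminescence. Data normalized to sulphaphenazole 57uM.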

In test [11] the target is Cytochrome P450 3A4 (Homo sapiens) (UniProt P08684). As to the kind of experiment: qHTS Assay for Inhibitors and Substrates of Cytochrome P450 3A4 (AID 884; active = well fitted curve in the direction sought with a large enough effect; an effect the other way counts as inactive or inconclusive; note: potency is the fitted concentration of half-maximal effect; nearly all actives have a fitted effect of over 50% in size). A digest of the protocol: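 Luminescent readout of luciferin produced by CYP3A4 (20 nM) dealkylation of Luciferin-PPXE, 25 uM (its KM). NADPH-driven reaction ran 60 min at RT after 10 min compound preincubation; data scaled to 57 uM ketoconazole as 100% inhibition.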

Test [12] shares this target. As to the kind of experiment: qHTS Assay for Activators of Cytochrome P450 3A4 (AID 885; active = well fitted curve in the direction sought with a large enough effect; an effect the other way counts as inactive or inconclusive; note: nearly all actives have a fitted effect of over 65% in size). The essentials:
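Using 20nM recombinant human CYP3A4 in potassium phosphate (200mM), substrate Luciferin-PPXE at 25uM, luminescent luciferin detection followed a 60-min RT NADPH reaction; data scaled to 57 uM ketoconazole.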

Test [13] in a line: qHTS Assay for Identification of Small Molecule Agonists for Hypoxia Response Element Signaling Pathway (AID 914; active = well fitted activation curve with a large enough effect in the signal ratio, with a control signal flat, not every such curve was filed as active; the % refers to the signal ratio; note: potency is the fitted concentration of half-maximal effect; for activation: % of control where 0% means no effect). As to conditions: ME-180 (cervical carcinoma) HRE-bla reporter, beta-lactamase ratio, CoCl2, 17 h; activation: stronger effect = higher value. A digest of the protocol: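 A beta-lactamase reporter under hypoxia response element control in ME-180 cells served as the system. Compound titrations plus EC50 CoCl2 ran 17 h at 37 degrees Celsius; AC50 values were fitted from %Activity.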

Test [14] in a line: Primary qHTS for small molecule stabilizers of the endoplasmic reticulum resident proteome: Secreted ER Calcium Modulated Protein (SERCaMP) assay (AID 1508630; active = well fitted curve in the direction sought with a large enough effect; an effect the other way counts as inactive or inconclusive; note: % is set by controls: 0 for no effect and ±100 for the full control effect). The essentials:
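The SH-SY5Y reporter protocol was run at 3 concentrations up to 38.3 uM (primary) or 11 concentrations (follow-up): 16 h compound, 100 nM thapsigargin for 4 h, then extracellular luciferase luminescence.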

The target of test [15] is Ubiquitin carboxyl-terminal hydrolase 1 (Homo sapiens) (UniProt O94782). As to the kind of experiment: Inhibitors of USP1/UAF1: Pilot qHTS (AID 504865; active = well fitted curve in the direction sought with a large enough effect; an effect the other way counts as inactive or inconclusive;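 note: rhodamine fluorescence freed from ubiquitin-rhodamine substrate followed over time; top concentration of the series differs between compounds; % is set by controls: 0 for no effect and ±100 for the full control effect; nearly all actives have a fitted effect of over 35% in size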). A digest of the protocol:
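Kinetic fluorescence assay: 1nM USP1/UAF1, 15 min compound preincubation, then 150nM Ub-Rho; 480/540 nm.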

The nature of test [16]: Confirmation and Secondary Assay for Modulators of Hemoglobin Beta Chain Splicing at IVS2 654 locus (AID 910; active = well fitted curve in the direction sought with a large enough effect; an effect the other way counts as inactive or inconclusive;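 note: HeLa cells stably carrying EGFP split by mutant beta-globin IVS2-654 intron; per-well total GFP intensity by laser scanning cytometry after 2-day treatment; % of control where 0% means no effect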). The essentials: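 Readout: per-well total peak green fluorescence (488 nm ex, 500–520 nm em) from objects 5–250 µm, reflecting correct splicing of an EGFP-654 reporter. Compounds were applied for 2 days at 37 °C to overnight-plated HeLa EGFP-654 cells; controls were DMSO and 500 nM IVS2-654 PNA.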

Test [17] in a line: Confirmation and Secondary Assay for Modulators of Hemoglobin Beta Chain Splicing at IVS2 705 locus (AID 930; active = well fitted curve in the direction sought with a large enough effect; an effect the other way counts as inactive or inconclusive;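 note: HeLa cells stably expressing the EGFP-705 splicing reporter; % of control where 0% means no effect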). A digest of the protocol: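 Fluorescence gain (488 nm laser, 500-520 nm PMT) reflects restored correct splicing of a mutant IVS2-705 intron inside EGFP in stably transfected HeLa cells after 2-day compound treatment.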

The structures appear in SMILES notation. Values without a mark were called inactive. Records with an inconclusive call do not appear. Activity calls are given as the source filed them. Unless noted, calls come from the whole dose curve; as a rule, active = well fitted curve in either direction with a large enough effect (not every such curve was filed as active); inconclusive = small, poorly fitted or top-dose-only effect, or another doubt; inactive = flat fitted curve, though single readings scatter. A value given as a limit tells only on which side of the number the result lay.

Cytochrome P450 3A4 (Homo sapiens), sequence (P08684 whole entry, looked up): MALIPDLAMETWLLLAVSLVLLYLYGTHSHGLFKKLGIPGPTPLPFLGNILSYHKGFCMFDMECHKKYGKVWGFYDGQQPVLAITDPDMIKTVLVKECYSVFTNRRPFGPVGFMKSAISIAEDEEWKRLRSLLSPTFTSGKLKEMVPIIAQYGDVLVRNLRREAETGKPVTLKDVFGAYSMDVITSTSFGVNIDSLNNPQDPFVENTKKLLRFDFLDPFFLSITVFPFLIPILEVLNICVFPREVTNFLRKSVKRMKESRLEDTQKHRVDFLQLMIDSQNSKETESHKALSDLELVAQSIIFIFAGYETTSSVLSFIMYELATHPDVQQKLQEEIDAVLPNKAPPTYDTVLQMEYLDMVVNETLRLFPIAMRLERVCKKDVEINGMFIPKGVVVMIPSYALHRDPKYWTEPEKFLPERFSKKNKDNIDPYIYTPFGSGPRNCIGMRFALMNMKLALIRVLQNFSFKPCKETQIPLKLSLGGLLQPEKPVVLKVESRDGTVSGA
Lysosomal acid glucosylceramidase (Homo sapiens), sequence (P04062 whole entry, looked up): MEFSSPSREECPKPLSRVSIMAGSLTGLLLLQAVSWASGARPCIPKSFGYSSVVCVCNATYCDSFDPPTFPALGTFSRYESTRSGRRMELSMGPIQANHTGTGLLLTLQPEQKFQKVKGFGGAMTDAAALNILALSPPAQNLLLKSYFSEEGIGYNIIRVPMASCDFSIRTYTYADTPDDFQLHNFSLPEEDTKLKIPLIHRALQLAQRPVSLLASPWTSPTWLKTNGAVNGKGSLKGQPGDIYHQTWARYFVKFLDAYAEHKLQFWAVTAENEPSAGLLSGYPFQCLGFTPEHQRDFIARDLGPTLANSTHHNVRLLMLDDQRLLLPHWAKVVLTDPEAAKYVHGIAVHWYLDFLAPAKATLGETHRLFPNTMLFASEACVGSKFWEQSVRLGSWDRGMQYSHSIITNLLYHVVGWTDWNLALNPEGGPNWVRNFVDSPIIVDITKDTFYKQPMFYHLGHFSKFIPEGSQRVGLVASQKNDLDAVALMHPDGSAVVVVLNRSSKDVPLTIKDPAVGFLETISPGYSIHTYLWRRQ
Ubiquitin carboxyl-terminal hydrolase 1 (Homo sapiens), sequence (O94782 whole entry, looked up): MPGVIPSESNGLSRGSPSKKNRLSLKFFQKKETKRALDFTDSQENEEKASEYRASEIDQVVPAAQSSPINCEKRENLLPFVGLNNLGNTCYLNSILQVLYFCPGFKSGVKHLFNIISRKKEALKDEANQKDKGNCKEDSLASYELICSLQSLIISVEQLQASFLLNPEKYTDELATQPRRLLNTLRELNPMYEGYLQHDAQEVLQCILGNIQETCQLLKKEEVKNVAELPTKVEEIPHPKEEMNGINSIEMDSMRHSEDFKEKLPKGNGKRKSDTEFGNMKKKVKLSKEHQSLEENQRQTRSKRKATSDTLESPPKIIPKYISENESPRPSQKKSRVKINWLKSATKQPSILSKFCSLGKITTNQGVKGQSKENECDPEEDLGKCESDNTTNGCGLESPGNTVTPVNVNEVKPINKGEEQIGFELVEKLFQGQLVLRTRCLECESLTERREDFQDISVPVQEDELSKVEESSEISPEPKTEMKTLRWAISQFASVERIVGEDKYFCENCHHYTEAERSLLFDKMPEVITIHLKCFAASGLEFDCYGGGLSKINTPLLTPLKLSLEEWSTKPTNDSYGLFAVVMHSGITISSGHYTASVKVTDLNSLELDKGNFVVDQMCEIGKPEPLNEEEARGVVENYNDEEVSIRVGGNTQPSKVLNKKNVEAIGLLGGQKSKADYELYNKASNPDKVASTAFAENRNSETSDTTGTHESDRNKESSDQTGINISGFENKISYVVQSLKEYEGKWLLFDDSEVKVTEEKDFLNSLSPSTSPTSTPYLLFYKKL
3',5'-cyclic-AMP phosphodiesterase 4B (Homo sapiens), sequence (Q07343 whole entry, looked up): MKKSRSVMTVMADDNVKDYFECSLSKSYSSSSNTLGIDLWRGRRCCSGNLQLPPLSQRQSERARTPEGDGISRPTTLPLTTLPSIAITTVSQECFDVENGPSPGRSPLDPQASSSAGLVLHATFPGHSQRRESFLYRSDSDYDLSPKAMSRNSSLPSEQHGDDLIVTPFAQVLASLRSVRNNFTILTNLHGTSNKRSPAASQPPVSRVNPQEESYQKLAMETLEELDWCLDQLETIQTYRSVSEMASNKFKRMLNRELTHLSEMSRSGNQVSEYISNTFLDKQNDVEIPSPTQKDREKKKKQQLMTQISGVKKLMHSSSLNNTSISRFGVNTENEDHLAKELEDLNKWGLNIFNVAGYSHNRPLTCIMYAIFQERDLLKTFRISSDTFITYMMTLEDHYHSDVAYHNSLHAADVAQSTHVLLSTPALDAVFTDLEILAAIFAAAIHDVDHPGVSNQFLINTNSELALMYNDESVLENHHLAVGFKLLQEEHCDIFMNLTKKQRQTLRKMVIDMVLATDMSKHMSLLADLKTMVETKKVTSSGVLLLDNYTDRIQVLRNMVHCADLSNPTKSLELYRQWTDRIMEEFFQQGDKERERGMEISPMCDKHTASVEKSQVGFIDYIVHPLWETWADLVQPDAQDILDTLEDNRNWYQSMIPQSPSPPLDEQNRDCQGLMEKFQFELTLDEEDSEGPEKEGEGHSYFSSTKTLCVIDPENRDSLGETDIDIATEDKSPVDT
Cytochrome P450 1A2 (Homo sapiens), sequence (P05177 whole entry, looked up): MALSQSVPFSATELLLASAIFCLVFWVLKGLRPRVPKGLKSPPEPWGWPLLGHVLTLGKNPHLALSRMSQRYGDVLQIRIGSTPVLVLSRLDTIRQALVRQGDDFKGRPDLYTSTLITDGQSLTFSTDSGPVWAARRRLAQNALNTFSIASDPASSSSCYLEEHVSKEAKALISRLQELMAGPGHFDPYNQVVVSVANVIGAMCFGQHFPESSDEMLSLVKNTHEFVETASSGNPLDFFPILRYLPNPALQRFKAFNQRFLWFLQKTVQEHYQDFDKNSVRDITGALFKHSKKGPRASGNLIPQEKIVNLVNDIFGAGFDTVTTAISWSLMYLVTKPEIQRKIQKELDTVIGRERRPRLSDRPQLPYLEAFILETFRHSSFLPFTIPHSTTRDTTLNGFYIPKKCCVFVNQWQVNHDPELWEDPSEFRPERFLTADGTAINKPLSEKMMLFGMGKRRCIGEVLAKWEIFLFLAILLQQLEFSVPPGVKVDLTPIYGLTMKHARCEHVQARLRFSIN
Glucocorticoid receptor (Homo sapiens), sequence (P04150 whole entry, looked up, the tested form may be a part): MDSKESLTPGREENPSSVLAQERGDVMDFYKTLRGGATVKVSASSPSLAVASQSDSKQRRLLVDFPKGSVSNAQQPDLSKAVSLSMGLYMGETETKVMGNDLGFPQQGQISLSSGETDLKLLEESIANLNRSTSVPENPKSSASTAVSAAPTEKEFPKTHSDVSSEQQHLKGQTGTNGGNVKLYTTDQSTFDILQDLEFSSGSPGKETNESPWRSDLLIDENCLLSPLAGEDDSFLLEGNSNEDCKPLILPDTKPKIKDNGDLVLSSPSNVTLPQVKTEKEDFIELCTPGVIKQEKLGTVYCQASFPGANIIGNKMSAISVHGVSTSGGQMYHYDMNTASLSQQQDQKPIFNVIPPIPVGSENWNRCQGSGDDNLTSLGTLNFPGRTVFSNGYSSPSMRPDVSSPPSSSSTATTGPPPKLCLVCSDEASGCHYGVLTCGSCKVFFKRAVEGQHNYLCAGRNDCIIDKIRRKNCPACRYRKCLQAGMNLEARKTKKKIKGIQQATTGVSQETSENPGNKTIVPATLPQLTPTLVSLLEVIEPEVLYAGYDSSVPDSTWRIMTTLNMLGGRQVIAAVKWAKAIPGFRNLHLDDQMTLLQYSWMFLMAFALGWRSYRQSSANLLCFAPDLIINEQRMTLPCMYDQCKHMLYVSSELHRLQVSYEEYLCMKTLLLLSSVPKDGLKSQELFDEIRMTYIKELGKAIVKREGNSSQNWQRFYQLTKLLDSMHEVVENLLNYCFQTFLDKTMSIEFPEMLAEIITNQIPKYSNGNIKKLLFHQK
Cytochrome P450 2C9 (Homo sapiens), sequence (P11712 whole entry, looked up): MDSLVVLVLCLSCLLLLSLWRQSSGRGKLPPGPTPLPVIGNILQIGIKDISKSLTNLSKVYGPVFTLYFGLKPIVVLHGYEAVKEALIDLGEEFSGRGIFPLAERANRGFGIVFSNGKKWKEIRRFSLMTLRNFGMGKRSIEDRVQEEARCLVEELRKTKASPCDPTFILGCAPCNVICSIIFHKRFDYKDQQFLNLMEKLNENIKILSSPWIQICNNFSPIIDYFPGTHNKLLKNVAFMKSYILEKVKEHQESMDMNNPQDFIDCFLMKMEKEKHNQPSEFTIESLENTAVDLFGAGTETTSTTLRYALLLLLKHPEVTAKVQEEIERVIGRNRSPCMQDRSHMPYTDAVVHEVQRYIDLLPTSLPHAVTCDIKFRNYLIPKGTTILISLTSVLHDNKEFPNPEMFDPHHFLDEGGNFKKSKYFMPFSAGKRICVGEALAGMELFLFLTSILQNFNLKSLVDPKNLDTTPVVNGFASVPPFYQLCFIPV

As to `COc1ccc(Oc2ncc3nc(-c4cccs4)c(=O)n(C)c3n2)cc1`, the Potency in [1] is more than 11.4 µM; in [3] it was 3.16 µM (active); in test [6], more than 9.22 µM; in test [7], more than 46 µM; in test [10], 3.16 µM (active); in [11], 3.98 µM (active). For the same compound, the Potency in test [13] was 3.16 µM (active). Also, the activity change, negative = inhibition in test [2] is 18.3%; in test [4], 28.2%. Moreover, the activity, negative = inhibition in test [5] was 27.9%. In addition, the Potency result in [8], in test [9] and in test [12] was “inactive” each time. For the same compound, in test [14], the result was inactive.
In the case of `CN(C)c1ncc2ncc(=O)n(C)c2n1`, the Potency in test [1] is more than 11.4 µM; in test [3] it was 6.31 µM (active); in [6], more than 9.22 µM; in [7], more than 46 µM. For the same compound, the activity change, negative = inhibition was -20.1% in test [2] and 0.153% in test [4]. In addition, the activity, negative = inhibition in test [5] was -5.5%. Besides, the Potency entry in [8] and in test [9] was “inactive” in each case. Also, the outcome in test [14] was inactive.
Take `N#Cc1cccc(-c2cc(NCc3cccnc3)ncn2)c1`: the Potency is more than 11.4 µM in test [1]; 0.0398 µM (active) in test [3]; more than 46 µM in test [6]; more than 46 µM in [7]; 2.51 µM (active) in test [11]. For the same compound, the values for the activity change, negative = inhibition in test [2] and in test [4] were 11.5% and 3.13%, respectively. Also, the activity, negative = inhibition in [5] is -25.4%. The Potency entry in test [8], in test [9], in [12] and in test [15] was “inactive” throughout. Besides, the result in test [14] was inactive.
Consider `CN(C)C(=O)c1ccc(-c2nc(N(C)Cc3ccco3)c3ccccc3n2)cc1`, for which the Potency in test [1] is more than 11.4 µM; in test [3], 7.94 µM (active); in test [6], more than 46 µM; in test [7] it was more than 46 µM. In addition, the activity change, negative = inhibition was -14.5% in test [2] and 18.1% in [4]. Moreover, the activity, negative = inhibition in test [5] is 3.3%. For the same compound, the Potency result in [8], in test [16] and in test [15] was “inactive” each time. In addition, the call in [17] and in test [14] was inactive.
Consider `COc1ncc2ncc(=O)n(CCC#N)c2n1`, for which the Potency in [1] was more than 11.4 µM; in test [3] it was 20 µM (active); in test [6] it was more than 9.22 µM; in [7] it was more than 46 µM. The activity change, negative = inhibition in test [2] is 1.28%; in test [4], -1.77%. Moreover, the activity, negative = inhibition in [5] is -9.79%. For the same compound, the Potency entry in [8] and in [9] was “inactive” in each case. The result in [14] was inactive.
For `Fc1ccc(Nc2nc(-c3ccoc3)nc3ccccc23)cc1`, the Potency is 7.43 µM (active) in [1]; 0.316 µM (active) in test [3]; more than 46 µM in test [6]; more than 46 µM in test [7]; 3.98 µM (active) in test [11]. In addition, the activity change, negative = inhibition in test [2] is 11.4%; in [4], -21.4%. Moreover, the activity, negative = inhibition in [5] was 4.98%. For the same compound, the Potency result in test [8], in test [12] and in test [15] was “inactive” in each case. The result in test [14] was inactive.
Take `c1ccc(CNc2ncncc2-c2ccoc2)cc1`: the Potency in [1] is more than 11.4 µM; in test [3] it was 5.01 µM (active); in test [6], more than 46 µM; in test [7], more than 46 µM; in test [11], 2 µM (active). Besides, the activity change, negative = inhibition in test [2] is 9.24%; in test [4], 17%. Besides, in test [5], the activity, negative = inhibition was -8.66%. Further, the Potency result in test [8], in test [9], in test [12] and in [15] was “inactive” throughout. Further, the activation in [13] is 1.1%. For the same compound, the outcome in test [14] was inactive.
